# Results taken from PubChem BioAssay (NCI).
# Where “and” joins values, the source holds several entries; their conditions need not be identical. Equal entries are not always repeated. About 83,000 compounds went through this panel and 20% of them were active in at least one assay; those are over-represented in the sample as a whole.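 Compound tested at a single concentration for 48 hours in 96-well plates; a percent growth value below 10 was scored as active.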 Calls of active or inactive are those of the source.
# Tested on: MDA-MB-468 breast
# Experiment: NCI-60 one-dose screen, 48 h (100 = growth as untreated, 0 = no growth, -100 = all killed)
# Conditions: 10 µM unless noted
row,SMILES,growth
1,CCOC(=O)n1cc(C2=C(c3ccc(OC)c(OC)c3)COC2=O)c2ccccc21,-41.8% (active)
2,CN1CCN(Cc2ccc(NC(=O)c3[nH]ncc3Nc3cc(OC4CCCC4)ncn3)cc2)CC1,16.1% (inactive)
3,CCOC(=O)c1c2c(c(C)n1Cc1ccccc1)-c1nc(N)ncc1CC2,100% (inactive)
4,O=c1cc(-c2ccc(Cl)cc2)[nH]c2ccccc12,85.6% (inactive)
5,O=C(Cn1ccc(=O)[nH]c1=O)c1ccc([N+](=O)[O-])o1,44.4% (inactive)
6,COc1ccc(C2CC(c3cc(OC)c(OC)c(OC)c3)=NN2)cc1 (stereo not given),66.6% (inactive)
7,O=C(C1CCC1)N1N=C(c2ccc(-n3ccc(C(F)(F)F)n3)cc2)CC1c1ccc[nH]1 (stereo not given),106% (inactive)
8,C/C(=N\O)[C@H]1C[C@]23CC[C@]4(C)[C@H](CC[C@@H]5[C@@]6(C)CC/C(=N/O)C(C)(C)[C@@H]6CC[C@]54C)[C@H]2[C@H](C)C1(C)OC3,103% (inactive)
9,O=C1/C(=C/c2ccc([N+](=O)[O-])cc2)CN(C(=O)CCN2CCC(=NO)CC2)C/C1=C\c1ccc([N+](=O)[O-])cc1,-33.6% (active)
10,Clc1cccc(Nc2nc(Nc3cnc4ccccc4c3)c3[nH]cnc3n2)c1,86% (inactive)
11,CN1CCN(Cc2ccc(NC(=O)c3cncc(C#Cc4cnc5ccc(OCCCS(C)(=O)=O)nn45)c3)cc2C(F)(F)F)CC1,-61.6% (active)
12,NC(=O)c1nc2c([nH]c1=O)CCCC2,95% (inactive)
13,COc1ccc(/C=C(\C#N)n2nc3cccc(F)c3n2)cc1,100% (inactive)
14,Cc1ccc(C)c2c1sc1nc3n[nH]c(N)c3c(=N)n12,97.1% (inactive)
15,O=S(=O)(CCN1CCOCC1)Nc1cncc(-c2ccc3ncnc(Nc4ccc(F)c(Cl)c4)c3c2)c1,-23.1% (active)
16,NC(=S)NN=C1CCC(C2CCCCC2)CC1 (stereo not given),50.9% (inactive) and 46.9% (inactive)
17,CC(C)n1nc(C#Cc2cccc(NC(=O)c3cccc(C(F)(F)F)c3)c2)c2c(N)ncnc21,8.73% (active)
18,Fc1cc(F)cc(NNC(=S)c2ccccc2)c1,43.5% (inactive)

row,SMILES,growth
1,COc1cc(-c2csc(NC(=O)Nc3ccc(Cl)cc3Cl)n2)cc(OC)c1OC,17.7% (inactive)
2,C=C(C)[C@@H]1CC[C@]2(C(=O)O)CC[C@]3(C)[C@H](CC[C@@H]4[C@@]5(C)C[C@@H](CC#Cc6ccccc6)C(=O)C(C)(C)[C@@H]5CC[C@]43C)[C@@H]12,19.8% (inactive)
3,O=C(CCl)Nc1ccc2c(c1)C(=O)c1ccc(NC(=O)CCl)cc1C2=O,-75.7% (active)
4,C[C@]12C=CC(=O)C=C1CCC1C2[C@@H](O)C[C@@]2(C)C1CC[C@]2(O)C(=O)COC(=O)CCC(=O)O (stereo not given in full),115% (inactive)
5,O=C(CCCCCNC(=O)c1cc(=O)c(O)co1)Nc1ccccc1,108% (inactive)
6,CN1CCN(c2ccc(-c3cc4c(Nc5ccc(F)c(Cl)c5)ncnn4c3)cn2)CC1,70.1% (inactive)
7,O=C(CCc1nnc(Cn2ccnc2)o1)c1nc2ccccc2[nH]1,108% (inactive)
8,Cc1c(C)c2c(c(C)c1OC(=O)CCC(=O)[O-])CCC(C)(CCCCCCCCCCC[P+](c1ccccc1)(c1ccccc1)c1ccccc1)O2 (stereo not given),-70.4% (active)
9,O=C(C[n+]1cccc2cc(Cl)ccc21)c1ccc2c(c1)CCCC2,9.66% (active)
10,CCCCCCCCCCCCc1ccc(C(=O)/C=C/C(=O)O)cc1,-9.53% (active)
11,Nc1nc2ncc(CNc3ccc(C(=O)NC(CCC(=O)NC(CCC(=O)NC(CCC(=O)NC(CCC(=O)NC(CCC(=O)O)C(=O)O)C(=O)O)C(=O)O)C(=O)O)C(=O)O)cc3)nc2c(=O)[nH]1 (stereo not given),131% (inactive)
12,O=Cc1[nH]c(Sc2ccccc2)c2ccccc12,47.7% (inactive)
13,N=c1c2ccccc2nc2n1CCCCC2,103% (inactive)
14,CCN(C(=O)c1cc2ccccc2[nH]1)[C@H]1CCC[C@@H](NCc2ccc(OC)cc2)C1,80.7% (inactive)
15,Clc1ccc2c(c1)nnn1c3ncccc3c(Br)c21,76.1% (inactive)
16,C=C(C)[C@@H]1CC[C@]2(C(=O)N3CCN(C)CC3)CC[C@]3(C)[C@H](CC[C@@H]4[C@@]5(C)CC[C@H](OP(=O)(OCC)OCC)C(C)(C)[C@@H]5CC[C@]43C)[C@@H]12,76.2% (inactive)
17,Nc1nc(SN=Nc2ccc(S(N)(=O)=O)cc2)c2[nH]cnc2n1,-9.35% (active)
